Compounds with a hit are over-represented: about 1.8% of the library has one in this group of screens.
LANA-H2B inh: blockers of LANA interaction with H2A/H2B – biochemical, FP readout, HTS, primary screen. cell-free LANA-H2A/H2B peptide, fluorescence polarization. hit rate 0.6% among 320,000. inhibition, % (no concentration beside the values). Protein LANA1 (Human herpesvirus 8 type P (isolate GK18)), Q9QR71; in the data active = inhibition mostly above about 10%, no sharp cut-off; inactive = mostly below about 6.7%
HTR2A ag: mouse Htr2a agonists via beta-arrestin recruitment, primary screen, cell-based, luminescence; activation, % at 7.6 µM; hit rate 0.66% among 360,000; 5-hydroxytryptamine receptor 2A (Mus musculus), P35363; CHO-K1 mHTR2A beta-arrestin complementation; percent of 30 µM serotonin response;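 active = activation above a run cutoff, the mean activation of all tested compounds plus 3 SD, cut at about 14% in these data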;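 also: 0% = plate median of compound wells and 100% = 30 µM serotonin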
TLR4 MyD88 comp: inhibitors of TLR4-MyD88 association in cells, primary screen, cell-based, HeLa CL3-4, BLA complementation, FRET ratio; Toll-like receptor 4 (Homo sapiens) + Myeloid differentiation primary response protein …; hit rate 0.18% among 200,000; inhibition, % at 8.4 µM; HeLa CL3-4 TLR4/MyD88 BLA complementation; in the data active = inhibition above about 25%;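 also: 0% = vehicle and 100% = reference inhibitor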
TLR9-MyD88 block: inhibitors of TLR9-MyD88 association in cells, primary screen, cell-based, CHO, BLA complementation, fluorescence | Toll-like receptor 9 (Homo sapiens) + Myeloid differentiation primary response protein … | CCF4 FRET ratio | inhibition, % at 4.98 µM | hit rate 0.21% among 340,000 | AID 504734, 2011;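 active = inhibition above the mean over all tested compounds plus 3 SD, cut at about 21% in these data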;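 also: 0% = DMSO only wells and 100% = clavulanate BLA inhibitor control wells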
NOD2-RIPK2 inh: NOD2-RIPK2 binding disruptors in cells, primary screen, fluorescence, CHO cells, BLA complementation | Receptor-interacting serine/threonine-protein kinase 2 (Homo sapiens), O43353 | CCF4 ratio | AID 624267, 2012 | hit rate 0.38% among 360,000 | inhibition, % at 4.98 µM; in the data active = inhibition above about 21%;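 also: 0% = vehicle only and 100% = reference blocker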
Rtt109 Vps75: inhibitors of C. albicans Rtt109/Vps75 HAT, primary screen, biochemical, ThioGlo CoA-SH fluorescence, plate reader | hit rate 0.16% among 330,000 | inhibition, % at 34.9 µM | Histone acetyltransferase RTT109 (Candida albicans (strain SC5314 / ATCC MYA-2876)), … | purified Rtt109/Vps75, 4 h | AID 540336, 2011;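 active = inhibition of at least 50% in every replicate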
Target sequence (Q5AAJ8 whole entry, looked up): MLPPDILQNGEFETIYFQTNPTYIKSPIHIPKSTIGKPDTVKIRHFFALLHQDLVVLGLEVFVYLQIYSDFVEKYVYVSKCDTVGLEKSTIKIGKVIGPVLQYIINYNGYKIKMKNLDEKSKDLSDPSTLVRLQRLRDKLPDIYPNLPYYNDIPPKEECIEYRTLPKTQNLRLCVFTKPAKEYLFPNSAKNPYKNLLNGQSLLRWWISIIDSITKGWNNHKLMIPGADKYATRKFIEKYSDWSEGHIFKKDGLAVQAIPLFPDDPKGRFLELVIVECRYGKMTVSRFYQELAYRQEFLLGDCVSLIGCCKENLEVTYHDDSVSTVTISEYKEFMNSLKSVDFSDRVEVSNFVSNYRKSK
OPRM1 ag: OPRM1 agonists via beta-arrestin recruitment, confirmation, counter-screen for mouse HTR2A agonist project, cell-based, luminescence, single concentration | shares compounds with HTR2A ag | hit rate 5.3% among 2,300 | U2OS OPRM1 beta-arrestin PathHunter; DMSO 0%, DAMGO 9.3 µM 100% | activation, % at 9.3 µM;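 active = mean activation above the mean of DMSO-only wells plus 3 SD, cut at about 0.5% in these data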
m5-HT2A ag conf: mouse HTR2A agonists, beta-arrestin recruitment, confirmation, cell-based, luminescence, CHO-K1 PathHunter, triplicate. shares compounds with HTR2A ag. activation, % at 7.6 µM. DMSO 0%, 30 µM serotonin 100%. hit rate 19% among 2,300;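 active = mean activation across triplicates above the hit threshold derived in the original primary screen, cut at about 15% in these data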
Starred values were filed as active, the others as inactive; x = not tested or not shown.

SMILES | LANA-H2B inh | HTR2A ag | TLR4 MyD88 comp | TLR9-MyD88 block | NOD2-RIPK2 inh | Rtt109 Vps75 | OPRM1 ag | m5-HT2A ag conf
CC(C)c1cc(C(=O)N2CCCC(C(=O)c3ccc4ccccc4c3)C2)on1 (stereo unspecified) | -4 | -5 | -6 | -1 | -7 | 6 | x | x
COc1cccc(C(=O)NCC2CCCN(C(=O)Cc3cccc(C)c3)C2)c1OC (stereo unspecified) | x | 1 | x | -5 | -3 | x | x | x
CC[C@H](C)[C@@H](C(=O)NCCCCCCCCCCC(=O)N1CCNCC1)n1cc(CCCCCN)nn1 | 2 | -1 | x | 3 | -6 | 12 | x | x
CC(C)Oc1nc(-c2ccc(Cl)cc2)nc2ccccc12 | 6 | -3 | x | -12 | -10 | -3 | x | x
Cn1cc(C(F)(F)F)nc1-c1ccc(OCC(O)CNCCOc2ccc(O)c(C(N)=O)c2)cc1 (stereo unspecified) | -1 | 33* | x | 0 | -14 | -6 | -1 | 116*
O=C(CCn1c(=S)oc2ccccc21)Nc1cccc(O)c1 | 2 | 0 | -14 | -5 | -10 | -7 | x | x
Cc1cc(C)cc(CC(=O)N2CCC2(C)C(=O)NS(=O)(=O)c2cccc(OC(F)F)c2)c1 (stereo unspecified) | x | -1 | x | x | -8 | x | x | x
COc1ccc(C(=O)NCc2ccncc2)cc1S(=O)(=O)NCc1ccc(Cl)cc1 | -5 | -9 | x | -10 | -2 | 13 | x | x
Cc1oc2c(C)c(O)ccc2c(=O)c1-c1cnn(-c2ccccc2)c1 | 3 | 5 | 0 | 4 | -3 | 0 | x | x
COc1ccccc1CNC(=O)C[C@H]1CC[C@@H]2[C@H](COC[C@H](O)CN2Cc2ccc3c(c2)OCO3)O1 | x | 25* | x | x | 12 | x | -1 | 1
CCCCCCCC/C=C\CCCCCCCC(=O)NCCc1ccc(O)c(O)c1 | 2 | 34* | x | 12 | -2 | 8 | 0 | 170*
CC(C)c1cc(NCC2CCCO2)n2c(nc3ccccc32)c1C#N (stereo unspecified) | -5 | 17* | 6 | -1 | 2 | -299 | 0.8* | 25*
CCOC(=O)C1CCN(c2cc(=O)n(-c3ccc(OC)cc3)c(=O)[nH]2)CC1 | 2 | -8 | -9 | -1 | -15 | 4 | x | x
Cc1ccccc1C(=O)Nc1ccnc(-c2ccncc2)n1 | 0 | 20* | 6 | 8 | -2 | -8 | 0 | 1
N#CCN1CCCC(C(N)=O)C1 (stereo unspecified) | -1 | 19* | -4 | 5 | 0 | 1 | 0 | -4
Cn1nnnc1SCC(=O)N1c2ccccc2Sc2ccccc21 | 3 | 39* | 12 | 5 | -3 | 1 | -1 | -1
CC(=O)N1N=C(c2c(-c3ccccc3)c3cc(C)ccc3[nH]c2=O)CC1c1ccco1 (stereo unspecified) | -5 | 3 | 4 | -2 | 6 | 12 | x | x
CC(OC(=O)c1ccccc1Br)C(=O)Nc1nc(-c2cccc([N+](=O)[O-])c2)cs1 (stereo unspecified) | 3 | 17* | -7 | 9 | -5 | 3 | 0 | -4
COC(=O)CCC(=O)NNC(=O)c1ccc([N+](=O)[O-])cc1 | 0 | 14* | 7 | 6 | -17 | -4 | 0 | 6
CC(C)(C)c1ccc(OCC(O)CN2CCN(c3ccccn3)CC2)cc1 (stereo unspecified) | -1 | 6 | x | 8 | 6 | 14 | x | x
C[C@@H]1CN([C@H](C)CO)C(=O)c2cc(NS(=O)(=O)c3ccc(F)cc3)ccc2O[C@@H]1CN(C)Cc1ccc(Cl)c(Cl)c1 | x | 21* | x | 3 | 11 | 3 | 0 | 7
O=C(CC[C@H]1O[C@@H](n2ccc(=O)[nH]c2=O)[C@H](O)[C@@H]1O)N[C@H](Cc1ccccc1)C(=O)NCc1cccs1 | x | 3 | x | x | 10 | x | x | x
COc1ccc(NC(=O)c2ccc(NC(=O)c3nc4nc(C)cc(C)n4n3)cc2)cc1 | x | 15* | x | 8 | -5 | 18 | -1 | -4
CCN(CC(=O)Nc1cc(Cl)ccc1C)C(=O)CCS(=O)(=O)c1ccc(C)cc1 | -2 | -11 | x | -2 | -8 | 2 | x | x
COc1ccc(NC(=O)CSc2ccc(-c3ccccn3)nn2)cc1OC | x | 35* | 11 | -2 | -12 | 0 | -1 | 107*
SMILES | LANA-H2B inh | HTR2A ag | TLR4 MyD88 comp | TLR9-MyD88 block | NOD2-RIPK2 inh | Rtt109 Vps75 | OPRM1 ag | m5-HT2A ag conf
O=C(COC(=O)CNC(=O)C1CCCCC1)NCc1ccc(Cl)cc1 | 6 | 7 | x | -6 | 7 | -3 | x | x
O=[N+]([O-])c1ccc(NN=Cc2ccccc2)nc1 | x | -3 | x | 4 | 14 | -2 | x | x
c1ccc(CN(Cc2ccccc2)c2ncnc3c2nnn3Cc2ccccc2)cc1 | 0 | 6 | x | x | -2 | x | x | x
C[C@@H]1CCCCO[C@H](CN(C)S(=O)(=O)c2ccc(F)cc2)[C@@H](C)CN([C@H](C)CO)C(=O)c2cc(NC(=O)Nc3ccc(C(F)(F)F)cc3)ccc2O1 | x | -2 | x | -5 | -4 | x | x | x
CCCC1CC(=O)NC1(C(=O)OCC)C(=O)OCC (stereo unspecified) | x | -1 | x | 7 | -2 | -11 | x | x
Cc1nc2c(-c3ccccc3)c(C)[nH]n2c(=O)c1Cc1ccccc1 | -3 | 59* | 6 | x | -3 | 0 | -1 | 33*
C=C(C)COc1ccc(-c2nc(N)nc(C)c2-c2ccc(OC)cc2)c(O)c1 | -3 | 18* | 2 | 7 | -8 | 0 | 0 | 2
COc1ccc(CCNC(=O)C(=O)NCC2CCCN2S(=O)(=O)c2ccc(OC)cc2)cc1 (stereo unspecified) | 3 | 6 | x | 11 | 1 | 6 | x | x
OCC1(Cc2ccc(Cl)cc2)CCN(CCCc2ccccc2)CC1 | -3 | 18* | 4 | x | -9 | -4 | 0 | 44*
COCC(=O)Nc1cc([N+](=O)[O-])ccc1OC | -2 | 44* | -13 | 4 | 3 | 2 | -1 | -5
COc1ccc(C(C)(O)c2nc(-c3cccc(NC(C)=O)c3)cs2)cc1 (stereo unspecified) | x | -1 | x | x | 10 | x | x | x
Cc1ccc(S(=O)(=O)N2CCN(C(=O)Cc3c(F)cccc3Cl)CC2)cc1 | 3 | 0 | x | -6 | 1 | -3 | x | x
CC1=C(C(=O)N2CCCCCC2)CC(CC(=O)NC2CCCC2)C(=O)N1Cc1ccc(C(C)(C)C)cc1 (stereo unspecified) | x | 15* | x | x | -1 | x | -1 | -2
Cc1cccc(NC(=O)CN(C)C(=O)C2CC2)c1C | -81 | 5 | x | 9 | -4 | -4 | x | x

Source: PubChem BioAssay (several laboratories)
